{"source": "PubChem BioAssay (Tox21)", "experiment": "Nuclear factor erythroid 2-related factor 2/antioxidant responsive element (Nrf2/ARE) small molecule agonists: luciferase reporter gene qHTS assay in human keratinocytes (AID 1919969); note: nearly all actives have a fitted effect of over 35% in size", "note": "Several values for one entry are separate records, joined by “and”; a condition that tells them apart may be missing. Identical values can stand only once. Results filed as inconclusive are left out. Where a call stands in place of a potency, no number is given. Where a structure was tested more than once in an assay, its records may differ in their call. Activity calls are given as the source filed them. Calls come from the whole dose curve. Potency is the fitted concentration of half-maximal effect."}
{"smiles": "Nc1cccc(Cl)c1", "values": [{"measurement": "Potency", "result": "inactive"}]}
{"smiles": "CC(C)C(C)(N)C#N", "note": "(stereo not given)", "values": [{"measurement": "Potency", "result": "inactive"}]}
{"smiles": "Cn1c(N)nc2c3cccnc3ccc21", "values": [{"measurement": "Potency", "result": "inactive"}]}
{"smiles": "Clc1cnc(Oc2ccc(Oc3ncc(Cl)cc3Cl)cc2)c(Cl)c1", "values": [{"measurement": "Potency", "result": "inactive"}]}
{"smiles": "c1ccc(P(c2ccccc2)c2ccccc2)cc1", "values": [{"measurement": "Potency", "result": "inactive"}]}
{"smiles": "NCC(O)c1ccc(O)cc1", "note": "(stereo not given)", "values": [{"measurement": "Potency", "result": "inactive"}]}
{"smiles": "CCCCOP(=O)(CCCC)OCCCC", "values": [{"measurement": "Potency", "result": "inactive"}]}
{"smiles": "CC(C)OS(C)(=O)=O", "values": [{"measurement": "Potency", "result": "inactive"}]}
{"smiles": "C=C(C)CCl", "values": [{"measurement": "Potency", "result": "inactive"}]}
{"smiles": "C[C@H]1O[C@H](OC2[C@@H](O)[C@@H](O)C(O)[C@H](O)[C@H]2O)[C@@H](N)C[C@@H]1N=C(N)C(=O)O", "note": "(stereo not given in full)", "values": [{"measurement": "Potency", "result": "inactive"}]}
{"smiles": "COC(C)(C)CCCC(C)C/C=C/C(C)=C/C(=O)OC(C)C", "note": "(stereo not given)", "values": [{"measurement": "Potency", "result": "47.8 µM (active)"}]}
{"smiles": "C=CCOCC1CO1", "note": "(stereo not given)", "values": [{"measurement": "Potency", "result": "inactive"}]}
{"smiles": "CC(O)CN(CC(C)O)CC(C)O", "note": "(stereo not given)", "values": [{"measurement": "Potency", "result": "inactive"}]}
{"smiles": "O=C/C=C/c1ccco1", "values": [{"measurement": "Potency", "result": "inactive"}]}
{"smiles": "CC(=O)C1CCOC1=O", "note": "(stereo not given)", "values": [{"measurement": "Potency", "result": "inactive"}]}
{"smiles": "O=C=NC1CCCCC1", "values": [{"measurement": "Potency", "result": "inactive"}]}
{"smiles": "Nc1ccccc1C(=O)O", "values": [{"measurement": "Potency", "result": "inactive"}]}
{"smiles": "CCC1(CC)C(=O)C=CNC1=O", "values": [{"measurement": "Potency", "result": "inactive"}]}
{"smiles": "CC(C)Nc1ccc(Nc2ccccc2)cc1", "values": [{"measurement": "Potency", "result": "9.65 µM (active) and 24.3 µM (active)"}]}
{"smiles": "CC(C)(C)CC(C)(C)c1ccc(O)cc1", "values": [{"measurement": "Potency", "result": "inactive"}]}
{"smiles": "CCC[CH2][Sn]([Cl])([Cl])[CH2]CCC", "values": [{"measurement": "Potency", "result": "492 nM (active) and 969 nM (active)"}]}
{"smiles": "C[C@H]1CCCC(=O)CCC/C=C/c2cc(O)cc(O)c2C(=O)O1", "values": [{"measurement": "Potency", "result": "inactive"}]}
{"smiles": "Cc1ccc(OP(=O)(Oc2ccc(C)cc2)Oc2ccc(C)cc2)cc1", "values": [{"measurement": "Potency", "result": "61 µM (active) and inactive"}]}
{"smiles": "CC(C)(C1CCC(O)CC1)C1CCC(O)CC1", "note": "(stereo not given)", "values": [{"measurement": "Potency", "result": "inactive"}]}
{"smiles": "O=[N+]([O-])CCO", "values": [{"measurement": "Potency", "result": "inactive"}]}
{"smiles": "ClCC(Cl)(Cl)Cl", "values": [{"measurement": "Potency", "result": "inactive"}]}
{"smiles": "C[Si](Cn1cncn1)(c1ccc(F)cc1)c1ccc(F)cc1", "values": [{"measurement": "Potency", "result": "inactive"}]}
{"smiles": "O=C(CCN1CC1)OCC(CO)(COC(=O)CCN1CC1)COC(=O)CCN1CC1", "values": [{"measurement": "Potency", "result": "inactive"}]}
{"smiles": "CN1CC[C@]23c4c5ccc(O)c4O[C@H]2[C@@H](O)CC[C@H]3[C@H]1C5", "values": [{"measurement": "Potency", "result": "inactive"}]}
{"smiles": "CCCC[n+]1ccc(C)cc1", "values": [{"measurement": "Potency", "result": "inactive"}]}
{"smiles": "C=CCCl", "values": [{"measurement": "Potency", "result": "inactive"}]}
{"smiles": "Nc1ccc(Cl)cc1N", "values": [{"measurement": "Potency", "result": "31.9 µM (active) and 19.3 µM (active)"}]}
{"smiles": "CCCCOC(=O)COC(=O)c1ccccc1C(=O)OCCCC", "values": [{"measurement": "Potency", "result": "inactive"}]}
{"smiles": "OCC(O)CO", "values": [{"measurement": "Potency", "result": "inactive"}]}
{"smiles": "Cc1ccc(N)cc1Cl", "values": [{"measurement": "Potency", "result": "inactive"}]}
{"smiles": "CCCCCCCCCCCCCCCCn1cc[n+](C)c1", "values": [{"measurement": "Potency", "result": "inactive"}]}
{"smiles": "CCCCCCCCCCCCCCn1cc[n+](C)c1", "values": [{"measurement": "Potency", "result": "inactive"}]}
{"smiles": "C=CCO", "values": [{"measurement": "Potency", "result": "inactive"}]}
{"smiles": "C1CN2CCN1CC2", "values": [{"measurement": "Potency", "result": "inactive"}]}
{"smiles": "COc1ccccc1N", "values": [{"measurement": "Potency", "result": "61.1 µM (active) and inactive"}]}
{"smiles": "COCCl", "values": [{"measurement": "Potency", "result": "inactive"}]}
{"smiles": "O=C(Cl)c1ccccc1", "values": [{"measurement": "Potency", "result": "inactive"}]}
{"smiles": "O=C1C2CC=CCC2C(=O)N1SC(Cl)(Cl)Cl", "note": "(stereo not given)", "values": [{"measurement": "Potency", "result": "54.3 µM (active) and 7.57 µM (active)"}]}
{"smiles": "CN(N=O)c1ccccc1", "values": [{"measurement": "Potency", "result": "inactive"}]}
{"smiles": "C=CC(=O)OC(C)(C)C", "values": [{"measurement": "Potency", "result": "inactive"}]}
{"smiles": "O=C1C(Cl)=C(Cl)C(=O)C(Cl)=C1Cl", "values": [{"measurement": "Potency", "result": "4.84 µM (active) and 9.69 µM (active)"}]}
{"smiles": "COP(=O)(OC)OC", "values": [{"measurement": "Potency", "result": "61.6 µM (active) and inactive"}]}
{"smiles": "Cc1ccc(N)c(C)c1", "values": [{"measurement": "Potency", "result": "inactive"}]}
{"smiles": "CCCCCC[n+]1ccccc1", "values": [{"measurement": "Potency", "result": "69.2 µM (active) and 69 µM (active) and inactive"}]}
{"smiles": "CC(C)(C)C(=O)C(Cl)Cl", "values": [{"measurement": "Potency", "result": "inactive"}]}
{"smiles": "CCBr", "values": [{"measurement": "Potency", "result": "inactive"}]}
{"smiles": "O=C([O-])c1ccccn1.O=C([O-])c1ccccn1.O=C([O-])c1ccccn1.[Cr+3]", "values": [{"measurement": "Potency", "result": "inactive"}]}
{"smiles": "Cc1cnc(C2=NC(C)(C(C)C)C(=O)N2)c(C(=O)O)c1", "note": "(stereo not given)", "values": [{"measurement": "Potency", "result": "inactive"}]}
{"smiles": "Cc1cc(Cl)ccc1OC(C)C(=O)O", "note": "(stereo not given)", "values": [{"measurement": "Potency", "result": "inactive"}]}
{"smiles": "CCNc1nc(Cl)nc(NC(C)C)n1", "values": [{"measurement": "Potency", "result": "inactive"}]}
